# Test results: PubChem BioAssay AID624296 (National Center for Advancing Translational Sciences (NCATS), 2012)
# The whole screen tested about 350,000 compounds, of which about 9,900 (2.8%) were called active. Another 15% or so got no clear call; they are omitted. For the sample, actives were picked, then their nearest neighbours and some compounds at random. Unmarked numbers belong to inactive results. The call rests on the fitted dose curve; in most records, active means well fitted activation curve with a large enough effect; inconclusive means small, poorly fitted or top-dose-only effect; inactive means no such curve, though single readings can be large or run the other way.
# Assay: A quantitative high throughput screen for small molecules that induce DNA re-replication in MCF 10a normal breast cells. Further: nearly all actives have a fitted effect of over 50% in size. On activity, positive = re-replication: % of control where 0% means no effect.
# Conditions: MCF 10A DNA re-replication, Hoechst nuclear intensity, 48 h; series mostly up to 46.1 µM; activity, positive = re-replication: at the top concentration
# Potency means the concentration at half of the fitted maximal effect.
Compound,"activity, positive = re-replication [%]",Potency
COc1ccc(CNCCCn2cnc3c(OCc4ccccc4)ncnc32)cc1,1.64,–
O=C(/C=C/c1ccc(Cl)c([N+](=O)[O-])c1)c1cccnc1,–,5.17 µM (active)
COc1ccc(NS(=O)(=O)c2cc(NC(=O)c3ccc(S(=O)(=O)N(C)C)cc3)ccc2N2CCOCC2)cc1,1.21,–
O=C1Nc2c(Br)cc(Br)cc2C1(O)N1CCOCC1 (stereo not drawn),–,8.2 µM (active)
COc1ccc(CCNC(=O)COC(=O)c2cc(=O)c3ccccc3o2)cc1,-1.05,–
CC(C)(C)NS(=O)(=O)NC(=O)C1=C(N2CCCC2)COC1=O,11.9,–
Cc1ccccc1Nc1nnc(C)c(=O)[nH]1,-1.32,–
CC1CCCCC1NC(=O)Cn1c(=O)cnc2ccccc21 (stereo not drawn),-2.91,–
CN1C(=O)c2ccc(C(=O)Nc3ccc(Br)cn3)cc2C1=O,-0.877,–
CCC(=O)N1CCc2cc(Br)c(S(=O)(=O)NCCN3CCCCC3CC)cc21 (stereo not drawn),0.0266,–
CCCC(CNC(=O)COC(=O)C1=NNC(=O)CC1)c1ccc(Cl)cc1Cl (stereo not drawn),-31,–
CCCCN(C(=O)c1cccc(N2C(=O)c3ccccc3C2=O)c1)c1c(N)n(CCCC)c(=O)[nH]c1=O,-1.5,–
CN(CC(=O)Nc1ccc(F)c(F)c1F)C(=O)C1CC(=O)N(C2CCCC2)C1 (stereo not drawn),-28.2,–
CCCCc1ccc(NC(=O)CN2C(=O)NC(Cc3ccccc3)C2=O)cc1 (stereo not drawn),-5.5,–
CCN1CCN(c2cc3nc(C)n(Cc4ccccc4)c(=O)c3cc2NC(=O)c2ccccc2F)CC1,–,18.4 µM (active)
Cc1cc(OCCCC(=O)Nc2cc(S(=O)(=O)N3CCOCC3)ccc2N2CCOCC2)ccc1Cl,-5.32,–
Cc1ccc(CNC(=O)CC(NC(=O)c2ccccc2)c2ccccc2)cc1 (stereo not drawn),1.97,–
CCCCNc1c(-c2cccc(Sc3ccc(OC)cc3)c2)nc2ccccn12,–,18.4 µM (active)
O=C(CSc1nnc(-c2ccncc2)o1)Nc1cccc(Cl)c1,-3.65,–
Cc1cccc(NC(=O)CN2CCN(CC(=O)NCC3(N4CCCCC4)CCCCC3)CC2)c1C,1.93,–
CN(C)CCCn1c(N)c(C#N)c2nc(C#N)c(C#N)nc21,–,7.31 µM (active)
CC(NC(=O)COC(=O)c1ccc2ccccc2n1)c1ccccc1 (stereo not drawn),-2.2,–
Cc1ccc(S(=O)(=O)N/N=C\c2cc3c(cc2[N+](=O)[O-])OCO3)cc1,–,23.1 µM (active)
CCCc1nc2c(c(=O)c3ccccc3n2C)c(=O)n1C1CCCCCC1,–,14.6 µM (active)
O=C(CC1Nc2ccccc2NC1=O)Nc1ccccc1 (stereo not drawn),–,6.51 µM (active)
CC(=O)Nc1ccc(C(=O)NNC(=O)CCCCC(=O)NNC(=O)c2ccc(NC(C)=O)cc2)cc1,5.58,–
COc1ccc(CCNC(=O)COC(=O)c2cnc(Cl)c(Cl)c2)cc1,8.58,–

Compound,"activity, positive = re-replication [%]",Potency
CCN1CCN(CCNC(=O)c2ccc3c(c2)NC(=O)/C(=C\c2ccc(OC)c(OC)c2)S3)CC1,1.79,–
CC(C)c1ccc(S(=O)(=O)N2CCN(C(C)C(=O)NC3CCCC3)CC2)cc1 (stereo not drawn),18.7,–
CCOc1cccc(/C=C/c2ccc3ccccc3n2)c1OC(C)=O,–,23.1 µM (active)
CCCCCCCCCCOC(=O)Cn1c(COc2ccc(C)cc2)[n+](C)c2ccccc21,–,23.1 µM (active)
CC(=O)NCCC(=O)Nc1nc(C)c(Cc2ccc3c(c2)OCO3)s1,6.4,–
COc1ccc(OC)c(NC(=O)COC(=O)Cc2ccsc2)c1,-0.467,–
CC1CCCCC12NC(=O)N(CC(=O)N1CCN(c3ccccc3)CC1)C2=O (stereo not drawn),0.565,–
COc1cc(C(=O)N2CCN(S(=O)(=O)c3ccc(C(C)C)cc3)CC2)ccc1OCC(=O)N1CCOCC1,-2.7,–
CC(=O)Nc1ccc(/C=N/Nc2ccc(C(=O)c3c(C)cc4ccccn34)cc2[N+](=O)[O-])cc1,-1.8,–
CC[C@]12c3[nH]c4ccc(OC)cc4c3CCN1C(=O)C(CC(=O)NCCN1CCOCC1)C[C@@H]2C(=O)N1CCN(C(=O)C2CC2)CC1 (stereo partly drawn),1.05,–
Cc1ccc(S(=O)(=O)N2[C@@H](c3cccc4ccccc34)C(C(=O)O)=C[C@H]2C(C)(C)C)cc1,0.739,–
CC(=O)N(C1=C(Cl)C(=O)c2ccccc2C1=O)c1ccc(C(=O)O)cc1,–,5.8 µM (active)
CC(C)(C)C(=O)Nc1cccc(-c2ccc[nH]2)n1,-0.678,–
COc1ccc(Cl)cc1C=CC=NNC(=O)c1ccncc1,0.633,–
COc1ccc(C(=O)NCc2ccccc2C)cc1S(=O)(=O)NC1CCCC1,-4.4,–
O=C(c1ccccc1)c1ccc(OCC(O)CN2CCCC2)cc1 (stereo not drawn),0.887,–
COC(=O)[C@]1(CC(C)C)N[C@H](c2ccc(SC3CCCCC3)cc2)[C@@H]2C(=O)N(C)C(=O)[C@@H]21,-1.67,–
COc1ccc(C(=O)CSc2nc(C)cc(C)n2)cc1[N+](=O)[O-],19.8,–
Cc1ccc(S(=O)(=O)N2C[C@@H]3CCCC[C@@H]3[C@@H](C)[C@H]2c2cn(Cc3ccccc3)c3ccc(F)cc23)cc1,2.93,–
CCOC(=O)[C@@H]1[C@H]2COc3ccc(Br)cc3[C@H]2N2C(=O)N(c3ccc(C)cc3)C(=O)[C@@]12C,0.91,–
COc1ccc(-c2ccc3c(c2)[C@@H]2C[C@H](N(C)S(=O)(=O)c4ccccc4)[C@H]([C@H](C)O)C(=O)N2CC3)cc1,-0.341,–
CCc1nnc(NC(=O)CCCSc2nc3ccccc3[nH]2)s1,0.183,–
COc1ccc(NC(=O)CN(C)C(=O)c2cc(C3CC3)nn2-c2ccccc2)cc1,0.411,–
Cc1ccc(OCC(=O)N2CCN(S(=O)(=O)c3ccc(Cl)s3)CC2)cc1C,3.45,–
CCCn1c(=O)c(-c2ccccc2)c(O)c2ccccc21,7.08,–
Cc1cccc(NC(=O)/C=C/c2ccc3c(c2)OCO3)n1,-25.9,–
